According to PubChem BioAssay AID686978 (National Center for Advancing Translational Sciences (NCATS), 2013):
In all, about 420,000 compounds went through this assay and about 64,000 (15%) were called active. About 27% were inconclusive and are not listed. A selection follows. Values without a mark were called inactive. Calls follow the shape of the dose curve; as a rule, active = well fitted inhibition curve with a large enough effect; inconclusive = small, poorly fitted or top-dose-only effect; inactive = flat fitted curve, though single readings scatter.

Test: qHTS for Inhibitors of human tyrosyl-DNA phosphodiesterase 1 (TDP1): qHTS in cells in absence of CPT; also: nearly all actives have a fitted effect of over 55% in size
Conditions: DT40 Tdp1-/- hTDP1 cells, no CPT, ATP luminescence, 48 h; activity change, negative = growth inhibition: at 46.2 µM (top of the series)
Outline: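 Chicken DT40 Tdp1-/- cells complemented with human TDP1, screened without camptothecin (DMSO vehicle only), 400 cells/well. Compounds pin-transferred, cells incubated at 37 °C for at least 48 hr. Growth read as ATP-dependent luminescence (CellTiter-Glo, 30 min at RT).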
% is scaled to controls: 0 for no effect and ±100 for the full control effect; potency is read from the fitted curve at half-maximal effect.

Q: For `N#CCCN1CCN(S(=O)(=O)c2ccc(S(=O)(=O)NC3CCCCC3)cc2)CC1`, which “activity change, negative = growth inhibition” value is on record?
A: Its value is -18.6%.

Q: Which Potency does the source give for `Cc1ccnc(-n2sc3ccccc3c2=O)n1` here?
A: Its Potency is 5.17 µM (active).

Q: For `CCOC(=O)N1CCN(C(=O)CSc2nc(C)nc3c2c(=O)n(C)c(=O)n3C)CC1`, which “activity change, negative = growth inhibition” value is on record?
A: The value was -1.53%.

Q: For `COc1ccc(NC(=O)c2cc(-c3ccc(C)cc3)on2)cc1`, which “activity change, negative = growth inhibition” value is on record?
A: The value was 3.31%.

Q: Which “activity change, negative = growth inhibition” value does the source give for `Cc1ccc2nc(SC(C)C(=O)NCc3ccco3)[nH]c2c1` (stereo unspecified) here?
A: Its value is -9.56%.

Q: For `CC(=O)c1ccc(NC(=O)C(C)N(C)CC(=O)Nc2ccccc2Cl)cc1` (stereo unspecified), which “activity change, negative = growth inhibition” value is on record?
A: The value was -1.04%.

Q: For `COc1cc(/C=N\NC(=O)C2C(=O)NCC2c2ccccc2)cc(OC)c1O` (stereo unspecified), which “activity change, negative = growth inhibition” value is on record?
A: The value was -14.8%.

Q: Which “activity change, negative = growth inhibition” value does the source give for `O=C(COC(=O)c1ccc(O)cc1)Nc1nccs1` here?
A: The value was -0.707%.

Q: Which Potency does the source give for `CC(C)(CCl)C(=O)Nc1ccc(Sc2ccc(F)cc2)cc1` here?
A: The Potency was 7.31 µM (active).

Q: For `CC(C)C(=O)Nc1c(O)c2ccccc2[nH]c1=O`, which “activity change, negative = growth inhibition” value is on record?
A: Its value is -18.3%.

Q: With `CCCCn1c(N)c(N(Cc2ccccc2OC)C(=O)COc2cc(C)ccc2Cl)c(=O)[nH]c1=O` as the molecule, how does the “activity change, negative = growth inhibition” value read?
A: Its value is 9.31%.

Q: With `CN1CCN(C(=O)C2C3C=CC(C3)C2C(=O)O)CC1` (stereo unspecified) as the molecule, how does the “activity change, negative = growth inhibition” value read?
A: The value was -1.9%.

Q: For `CCCc1nc2ccccc2n1C(C)C(=O)NC(C)(C)C` (stereo unspecified), which “activity change, negative = growth inhibition” value is on record?
A: Its value is -7.62%.

Q: For `CCOc1ccccc1/C=N/NC(=O)CNC(=O)COc1ccccc1`, which “activity change, negative = growth inhibition” value is on record?
A: Its value is -22.7%.

Q: For `N#Cc1cc([N+](=O)[O-])ccc1NC(=O)COC(=O)c1cnccn1`, which “activity change, negative = growth inhibition” value is on record?
A: Its value is -19.1%.

Q: With `O=C(CCc1ccccc1)NCCc1cccs1` as the molecule, how does the “activity change, negative = growth inhibition” value read?
A: Its value is 14.1%.

Q: For `CCc1ccccc1NC(=O)NCCN1CCCCC1`, which “activity change, negative = growth inhibition” value is on record?
A: Its value is 1.53%.

Q: For `CN(C(=O)COC(=O)c1ccc(Br)o1)c1c(N)n(Cc2ccccc2)c(=O)[nH]c1=O`, which “activity change, negative = growth inhibition” value is on record?
A: Its value is -17.2%.

Q: For `Cc1ccccc1Cn1nc(C)c(NC(=O)C(F)(F)F)c1C`, which “activity change, negative = growth inhibition” value is on record?
A: The value was 9%.

Q: For `Cc1cc([N+](=O)[O-])c(-c2ccc(/C=N/n3cnnc3)o2)cc1Cl`, which “activity change, negative = growth inhibition” value is on record?
A: The value was -24.4%.

Q: With `COC(=O)C1=C(Nc2ccc(OC)cc2)C=C(C)C(C(=O)OC)C1c1ccc(C)cc1` (stereo unspecified) as the molecule, how does the Potency read?
A: The Potency was 16.4 µM (active).

Q: With `CC(C)c1ccc(NC(=O)c2cc(S(=O)(=O)N3CCc4ccccc4C3)ccc2F)cc1` as the molecule, how does the “activity change, negative = growth inhibition” value read?
A: The value was -28.2%.

Q: For `Clc1cccc(N=C2NN=C(c3ccc4c(c3)OCCO4)CS2)c1`, which Potency is on record?
A: The Potency was 10.3 µM (active).

Q: For `Cc1ccc(C(=O)OCC(=O)NC(=O)Cc2ccccc2)c(O)c1`, which “activity change, negative = growth inhibition” value is on record?
A: Its value is 11.2%.

Q: Which “activity change, negative = growth inhibition” value does the source give for `CC(C)c1cc(C(=O)O)n[nH]1` here?
A: Its value is -6.63%.

Q: With `COc1ccc(CCNC(=O)COC(=O)Cc2cccc(F)c2)cc1` as the molecule, how does the “activity change, negative = growth inhibition” value read?
A: Its value is -11.1%.

Q: For `CCOC(=O)C1(Cc2ccccc2C)CCCN(C(=O)CN2C(=O)CSC2=O)C1` (stereo unspecified), which “activity change, negative = growth inhibition” value is on record?
A: Its value is -8.61%.

Q: With `CCCc1nnc(SCC(=O)N2C(C)CCCC2C)n1CC` (stereo unspecified) as the molecule, how does the “activity change, negative = growth inhibition” value read?
A: Its value is -0.484%.

Q: Which “activity change, negative = growth inhibition” value does the source give for `COc1ccc(C(C)NC(=S)NC2CCCCC2)cc1OC` (stereo unspecified) here?
A: The value was -0.972%.

Q: Which “activity change, negative = growth inhibition” value does the source give for `CCOC(=O)c1oc2c(CN3CCN(C)CC3)c(O)ccc2c(=O)c1-c1ccc(Br)cc1` here?
A: Its value is -6.83%.

Q: With `COc1cc(OC)cc(C(=O)NCCCn2ccnc2)c1` as the molecule, how does the “activity change, negative = growth inhibition” value read?
A: The value was 12.1%.

Q: For `O=C(Nc1cccc(C(F)(F)F)c1)c1cc(Br)cc(Br)c1O`, which Potency is on record?
A: The Potency was 13.3 µM (active).

Q: With `CCN(CC)C(=O)CSc1nc2cc3c(cc2c(=O)n1CCCC(=O)NCc1ccc2c(c1)OCO2)OCO3` as the molecule, how does the Potency read?
A: The Potency was 16.4 µM (active).

Q: Which “activity change, negative = growth inhibition” value does the source give for `O=[N+]([O-])c1cc([N+](=O)[O-])c(Oc2cc(F)cc(F)c2F)cc1NN1CCCCC1` here?
A: Its value is -23.3%.

Q: Which “activity change, negative = growth inhibition” value does the source give for `COc1ccc(OC)c(CN2C(=O)CCC2(C)C(=O)NC2CCCCCC2)c1` (stereo unspecified) here?
A: The value was 3.78%.

Q: With `COc1ccc(N(CCC#N)S(=O)(=O)c2ccc(Cl)cc2)cc1` as the molecule, how does the “activity change, negative = growth inhibition” value read?
A: The value was -15.6%.

Q: For `Cc1nn(C)c(C)c1S(=O)(=O)N1CCc2ccccc21`, which “activity change, negative = growth inhibition” value is on record?
A: The value was -29.2%.

Q: For `COc1ccc(CNC(=O)c2ccc(-c3cccnc3)c3ccoc23)cc1OC`, which Potency is on record?
A: The Potency was 18.4 µM (active).

Q: With `COc1ccc(NC(=O)C2CCC(CNS(=O)(=O)c3csc(C(N)=O)c3)CC2)cc1OC` (stereo unspecified) as the molecule, how does the “activity change, negative = growth inhibition” value read?
A: The value was 18.6%.

Q: With `O=c1n(Cc2cccc(C(F)(F)F)c2)c2ccccc2c2nc(-c3ccccc3)nn12` as the molecule, how does the Potency read?
A: The Potency was 25.9 µM (active).

Q: For `NS(=O)(=O)c1ccc(CNC(=O)c2cc(S(=O)(=O)N3CCOCC3)ccc2N2CCCC2)cc1`, which “activity change, negative = growth inhibition” value is on record?
A: The value was -12.6%.

Q: With `Cc1ccc(C)c(NC(=O)COC(=O)c2nn(C)c(=O)c3ccccc23)c1` as the molecule, how does the “activity change, negative = growth inhibition” value read?
A: Its value is 8.08%.

Q: For `O=C(N/N=C/c1cccc(O)c1)c1cc2c(ccc3ccccc32)o1`, which “activity change, negative = growth inhibition” value is on record?
A: Its value is -11.2%.

Q: Which Potency does the source give for `CCc1ccccc1NS(=O)(=O)c1ccc2nc(-c3ccccc3)[nH]c2c1` here?
A: Its Potency is 9.2 µM (active).

Q: With `Cc1nn(-c2cc(Cl)ccc2N)c(=O)c2ccccc12` as the molecule, how does the “activity change, negative = growth inhibition” value read?
A: Its value is -14.5%.

Q: With `N#CCCn1ncc2ccccc21` as the molecule, how does the “activity change, negative = growth inhibition” value read?
A: Its value is -13.1%.

Q: Which “activity change, negative = growth inhibition” value does the source give for `CCC(C)NC(=O)c1nn(C)c(=O)c2ccccc12` (stereo unspecified) here?
A: Its value is -8.51%.

Q: With `O=C1c2oc3ccccc3c(=O)c2C(c2cccc(O)c2)N1c1ccccn1` (stereo unspecified) as the molecule, how does the Potency read?
A: The Potency was 20.6 µM (active).

Q: Which “activity change, negative = growth inhibition” value does the source give for `O=c1c(F)cn(C2CCCO2)c(=O)n1Cc1ccccc1Cl` (stereo unspecified) here?
A: Its value is 7.15%.

Q: Which Potency does the source give for `CCOc1ccc(-n2c(SCC(=O)NCc3ccccc3)nc3n[nH]c(C)c3c2=N)cc1` here?
A: Its Potency is 7.31 µM (active).

Q: Which “activity change, negative = growth inhibition” value does the source give for `COc1ccc([C@H]2CC(=O)C[C@@H](CCn3cc(CC4CCCC4)nn3)O2)cc1` here?
A: Its value is -23.7%.
